Data reported in article PMC12136788.
Substitutions are numbered along the chain they refer to. Over roughly 5,800 sequences, “enrichment r” has its median near 0.68; the highest 2% begin near 11. Shown is part of a subset that was picked to be rich in the highest values.

T1: UNK ZnF1-6 (called full-length) (human, UniProt Q9C0B0 30-357)
T1 sequence: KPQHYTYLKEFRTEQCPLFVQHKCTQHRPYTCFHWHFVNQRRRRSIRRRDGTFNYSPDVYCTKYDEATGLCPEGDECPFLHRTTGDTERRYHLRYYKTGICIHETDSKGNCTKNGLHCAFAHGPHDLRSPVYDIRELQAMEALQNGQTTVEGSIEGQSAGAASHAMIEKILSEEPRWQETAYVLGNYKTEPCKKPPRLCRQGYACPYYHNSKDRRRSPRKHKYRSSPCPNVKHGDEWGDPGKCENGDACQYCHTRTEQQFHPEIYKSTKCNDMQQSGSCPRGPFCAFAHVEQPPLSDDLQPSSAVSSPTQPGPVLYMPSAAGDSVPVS

B1: chr3:89481969:89482070:+|3pUTR|ENSG00000044524|msi1|FALSE|unique (ssRNA)
RNA: GGGAGUUCUACAGUCCGACGAUCAUAUGUGUUUACUUUAAACUUGUCUUUUCAAAAUAUUACUCAGUUUAUGUUGUACAAUGUAGAUGGCCUCUUACUAAUGUAAAAUGAUUUGUAGUGGAAACAUUUAUAUUUUUAUAAUAACAACAGAGGAUUGAGCAUCA
B2: chr1:93361585:93361687:+|3pUTR|ENSG00000117505|unk|FALSE|unique (ssRNA)
RNA: GGGAGUUCUACAGUCCGACGAUCUUUAACUUGUAGUUAUAGUUUACUUAUUGUUUUUAGAAUUACUUUUACAUUUUCCCAACUAGAUGGCCUAGAGUCCAACAUUACCUUUUGAGAUGACAUUAUUGUCUCCAUAAUUGAGUGCAACAGAGGAUUGAGCAUCA
B3: chr14:53039561:53039662:-|3pUTR|ENSG00000100523|unk|total|mutant (ssRNA)
RNA: GGGAGUUCUACAGUCCGACGAUCUCAAACUAUAUUUUUGUUACAGCAAACUACAUUCCAUUUGCCUUUAAAUGCUUGCAUUUCCGUUAUUGUACUGGCUACCUGUUUUUGUCUGCCCAGCAUCCUGUUUCCCCUCCUUUUGGACAACAGAGGAUUGAGCAUCA
B4: chr1:180885316:180885399:+|3pUTR|ENSG00000143324|msi1_unk|FALSE|overlapping (ssRNA)
RNA: GGGAGUUCUACAGUCCGACGAUCUUGGCAGCCAUUUCUCCCAGCAGUUUUAAAGGAUGAACAUUGGAUUUCAUGCCAUCCCAUAGAAAACCUGUUUUAAAAUUUUAGGGAUCUUUACUUGGUCAUACAUGAAAAGUACACUGCCAACAGAGGAUUGAGCAUCA
B5: chr11:113276847:113276948:+|3pUTR|ENSG00000149294|msi1|FALSE|unique (ssRNA)
RNA: GGGAGUUCUACAGUCCGACGAUCAGAAGGGAAAAGCCAGCCCUUUGUAUAGAAAUUUUGCUUUUUUUUCCCUCAUUCUACUUUAGAACUGCAAGCUUGUGCACUGUGGAUGCGUGAAUAUUUUAGUGUGAAACGUGUUUUUGUCAACAGAGGAUUGAGCAUCA
B6: chr5:16663783:16663884:-|3pUTR|ENSG00000145555|msi1|FALSE|bound_elsewhere (ssRNA)
RNA: GGGAGUUCUACAGUCCGACGAUCUGAGGAUACAAAAUUCACAGAUGCUCAAGUCCCUGCUAUACAGUGGUAUAAUAUUUGCAUAGAACCUGCACACAUCUUUCCUUACCCUUUAAAUCAUCUCCAGGUUACAGAUACCUAGCACAACAGAGGAUUGAGCAUCA
B7: chr1:186359875:186359976:-|CDS|ENSG00000047410|msi1_unk|FALSE|overlapping (ssRNA)
RNA: GGGAGUUCUACAGUCCGACGAUCGGAAACUCAGGAUCAGUUGCUUUUGGAGAAACUAGAGAACAAAAGAAUUAAUAAGUACCUAGAUGAAAUAGUGAAAGAAGUGGAAGCCAAAGCACCAAUUUUGAAACGCCAGCGUGAGGACAACAGAGGAUUGAGCAUCA
B8: chr3:97755980:97756081:+|3pUTR|ENSG00000080224|unk|total|mutant (ssRNA)
RNA: GGGAGUUCUACAGUCCGACGAUCUAAUUAAAAAUCUCUUUCCUACCUUCCGUAAUUUGCCGGAUGAACUGUAUGCAUUCCGACCGAAAUUGCUUUUGUUAAAUUUACAUUUAAACACAUCUUCAUUCACUCCGAGAAGCCAUACAACAGAGGAUUGAGCAUCA
B9: chr1:32196777:32196878:+|3pUTR|ENSG00000084652|msi1|FALSE|unique (ssRNA)
RNA: GGGAGUUCUACAGUCCGACGAUCUUUGAAGCUAGUUCAUUGUCCUGCAGGUCCCUUCAUCUUCCAUACCUAGCCCACUCUUUUAGCCCUUACCUUAAAUCUCUCAGAUAAGUUGGUUCACAAAGAAUGUUAAGUACUGAAUCACAACAGAGGAUUGAGCAUCA
B10: chr2:223975255:223975490:-|3pUTR|ENSG00000135919|msi1|FALSE|bound_elsewhere (ssRNA)
RNA: GGGAGUUCUACAGUCCGACGAUCUUUAAAUUCUUUUCCCCCAUCCCCCUCCAAAGUCUUGAUAGCAAGCGUUAUUUUGGUGGUAGAAACGGUGAAAUCUCUAGCCUCUUUGUGUUUUUGUUGUUGUUGUUGUUGUUGUUUUAUCAACAGAGGAUUGAGCAUCA
B11: ENSG00000052841:stop:overlap|stop_codon|ENSG00000052841|stop_codon|NA|stop_codon (ssRNA)
RNA: GGGAGUUCUACAGUCCGACGAUCAGAACCGAAUCCAGACCAUCCAGUGUCACUUAAUGCUGAAGAAGGGACGGCGCUCUCCUUAGUGCACUUCUUCCUUCUCUCUUUCUCUUUACUCAUGCUCUAAAAAAAAAGAAUAAGAAACAACAGAGGAUUGAGCAUCA
B12: chr5:136174412:136174513:+|CDS|ENSG00000113658|unk|total|mutant (ssRNA)
RNA: GGGAGUUCUACAGUCCGACGAUCUAUGUUGGUGGAGAGGUGUAUGCGGAAUGCCUCAGUGACAGCAGCAUAUUUGUACAGAGCCGGAACUGCAACUUUCAUCAUGGCUUUCAUCCCACCACUGUCUGUAAGAUUCCCAGCAGCCAACAGAGGAUUGAGCAUCA
B13: chr12:909583:909684:+|3pUTR|ENSG00000060237|unk|FALSE|bound_elsewhere (ssRNA)
RNA: GGGAGUUCUACAGUCCGACGAUCUAGCUCUGUCCUUUACUUAUUGAGACACUUUAACUUUUUCCUUUGUAUUUCCAUUGUAUUAGAUAAAUAAAUGUGAAUGUAAAAUUGUAUAAAUUACUGUACUUGAAUACUUCUGUUUCCCAACAGAGGAUUGAGCAUCA
B14: chr2:24000049:24000165:+|3pUTR|ENSG00000173960|unk|FALSE|unique (ssRNA)
RNA: GGGAGUUCUACAGUCCGACGAUCGUAGCAUAUGACUGGAAACUAUAUUCAGUGCACUUUCUCCAAAAGACUACCCAGAAAAAUAGACUUAUUUUCAAAUACCAGUUAUCAAGAUAUAUUAAAUAGCUGUAUUGUUUAGAAUCUCAACAGAGGAUUGAGCAUCA
B15: chr6:57184343:57184440:+|3pUTR|ENSG00000112208|msi1_unk|FALSE|overlapping (ssRNA)
RNA: GGGAGUUCUACAGUCCGACGAUCUCUUCAGUUUUGUGAAUAACAAAACUAGCAAUAUUUUAAUUAUCUAUCUAGAGAUUUUUUAGAUUGAAUUCUUGUCUUGUACUAGGAUCUAGCAUAUUUCACUAUUCUGUGGAUGAAUACCAACAGAGGAUUGAGCAUCA
B16: chr12:98549999:98550103:+|3pUTR|ENSG00000120802|unk|FALSE|unique (ssRNA)
RNA: GGGAGUUCUACAGUCCGACGAUCUGUUUCCCAUACUGUUUUCAGCCUUUUGUUUAUAAUUAGAAAUUGUGAGAAGCUUCAUUUAGUGUUUAAAAAUGUGGGGAGAUAAAUCAGACUUAACAUGUAUGUAAGAUCAAUUCACUUCAACAGAGGAUUGAGCAUCA
B17: chrX:129805617:129805718:-|3pUTR|ENSG00000188706|msi1|FALSE|unique (ssRNA)
RNA: GGGAGUUCUACAGUCCGACGAUCUCUUUUCCCAUUAGAUAUAUGUAAGUAGUUGUAGUAGAGAUAAUAAUUGACAUUUCUCGUAGACUACCCAGAAACUUUUUUAAUACCUGUGCCAUUCUCAAUAAGAAUUUAUGAGAUGCCCAACAGAGGAUUGAGCAUCA
B18: chr11:10797513:10797714:-|3pUTR|ENSG00000110321|msi1_unk|FALSE|overlapping (ssRNA)
RNA: GGGAGUUCUACAGUCCGACGAUCUUCUGCAUAAGGUUUUUUUGUAGUGUAAUGUCUUAAUCAUAGUCUACCAUCAAAUAUUUUAGGAGUAUCUUUAAUGUUUAGAUAGUAUAUUAGCAGCAUGCAAUAAUUACAUCAUAAGUUCAACAGAGGAUUGAGCAUCA
B19: chr13:110149936:110150037:-|3pUTR|ENSG00000187498|msi1|FALSE|unique (ssRNA)
RNA: GGGAGUUCUACAGUCCGACGAUCUUCUUGUAUUAUAAUUAAUUUUCUACCCCCAGAGAUAAAUGUUUGUUUAUAUCACUGUCUAGCUGUUUCAAAAUUUAGGUCCCUUGGUCUGUACAAAUAAUAGCAAUGUAAAAAUGGUUUCAACAGAGGAUUGAGCAUCA
B20: chr8:116846039:116846140:-|3pUTR|ENSG00000164754|msi1|FALSE|bound_elsewhere (ssRNA)
RNA: GGGAGUUCUACAGUCCGACGAUCACAUUCAAUAUGAUGUGCCUGUAAACCAAGGAGUUUUCCCCGUUUGUAAAAAGACAUUGUAGAUAAUUGAAUGUUUGAUUUUAGAAAGGUCAUUAGUUUCUUGUUACACAUUUUGUUAGUCAACAGAGGAUUGAGCAUCA
B21: chr12:98549999:98550103:+|3pUTR|ENSG00000120802|unk|total|mutant (ssRNA)
RNA: B16 RNA with U60C, A61C, U83C, A84C
B22: chr22:43879677:43880794:-|three_prime_utr|ENSG00000100341|control|control|control (ssRNA)
RNA: GGGAGUUCUACAGUCCGACGAUCGAGAAAGGAGGACAGCCACAGAGACACAUGUCUUACUUUCAGAAUUUCCACGGGGGGACUAGGAGGGCAGCAUUGCUGGGGAGAGGGGCUCCUGUUCUGCCGUGGAGCUGCCCACGGAGCCAACAGAGGAUUGAGCAUCA

What follows are binders tested against T1, UNK ZnF1-6 (called full-length) (assay: nsRBNS (natural sequence RNA bind-n-seq); RBNS binding buffer (assumed for nsRBNS): 25 mM Tris pH 7.5, 150 mM KCl, 3 mM MgCl2, 0.01% Triton X-100, 500 ug/ml BSA, 20 U/ml SUPERase-In, 4 C; UNK is unkempt and MSI1 is Musashi-1; names of the RNAs are library labels; protein concentration not given here; high values mean tight binding).
For B1, the binding signal was 1.68 enrichment R. Binder B2 has a binding signal of 152 enrichment R. Binder B3 has a binding signal of 0.468 enrichment R. Work on B4 yielded a binding signal of 1.91 enrichment R. With B5 the binding signal was 1.38 enrichment R. Binder B6 has a binding signal of 0.456 enrichment R. Binder B7 has a binding signal of 4.28 enrichment R. In the case of B8, the binding signal is reported as 0.569 enrichment R. B9 gave a binding signal of 1.19 enrichment R. B10 showed a binding signal of 2.44 enrichment R. Binder B11 has a binding signal of 0.995 enrichment R. B12 showed a binding signal of 0.849 enrichment R. With B13 the binding signal was 12.7 enrichment R. Work on B14 yielded a binding signal of 3.33 enrichment R. In the case of B15, the binding signal is reported as 6.31 enrichment R. B16 was tested, and the binding signal was 6.12 enrichment R. B17 was tested, and the binding signal was 101 enrichment R. B18 gave a binding signal of 1.96 enrichment R. B19 showed a binding signal of 119 enrichment R. With B20 the binding signal was 5.22 enrichment R. In the case of B21, the binding signal is reported as 0.419 enrichment R. With B22 the binding signal was 1.05 enrichment R.
